About 83,000 compounds went through this panel and 20% of them were active in at least one assay; those are over-represented in the sample as a whole.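 96-well plates, one dose, 48 hours. Percent growth reported; active if below 10.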 Unmarked numbers belong to inactive results. The source made the active and inactive calls.
Legend:
Assay in all cases: NCI-60 one-dose screen, 48 h (100 = growth as untreated, 0 = no growth, -100 = all killed)
Conditions in all cases: 10 µM unless noted
HCT-15 colon = system: HCT-15 colon
HT29 colon = system: HT29 colon
SNB-75 CNS = system: SNB-75 CNS
SNB-19 CNS = system: SNB-19 CNS
U251 CNS = system: U251 CNS
PC-3 prostate = system: PC-3 prostate
SK-MEL-5 melanoma = system: SK-MEL-5 melanoma
UACC-62 melanoma = system: UACC-62 melanoma
LOX IMVI melanoma = system: LOX IMVI melanoma
SK-MEL-28 melanoma = system: SK-MEL-28 melanoma

SMILES | growth (HCT-15 colon) | growth (HT29 colon) | growth (SNB-75 CNS) | growth (SNB-19 CNS) | growth (U251 CNS) | growth (PC-3 prostate) | growth (SK-MEL-5 melanoma) | growth (UACC-62 melanoma) | growth (LOX IMVI melanoma) | growth (SK-MEL-28 melanoma)
COc1cc2c(c(OC)c1OC)C(=O)CC(c1cccc(NC(=O)c3ccc(Br)cc3)c1)O2 (stereo not given) | 29.8% | 46% | 47.7% | 64.6% | 42.2% | 20.9% | 4.06% (active) | 18.8% | 43.3% | 57%
Cc1ccc(S(=O)(=O)N2CCCC2CO)cc1 (stereo not given) | 95% | 88.5% | 68.1% | 98.9% | 98.1% | 75.6% | 98.4% | 104% | 86.3% | 163%
CCN1C(=O)N(CC)C2C1NN=c1s/c(=C\c3cccc([N+](=O)[O-])c3)c(=O)n12 (stereo not given) | 11.6% | 5.6% (active) | 22% | 31.5% | 13.7% | 33.7% | -5.71% (active) | 32.5% | 16.7% | 61.4%
CCc1ccc(C(=O)/C=C/C23c4ccccc4C(c4ccccc42)C2C(=O)NC(=O)C23)cc1 (stereo not given) | -10.3% (active) | 1.59% (active) | 26.3% | 12% | -25% (active) | 13.3% | 10% | -6.86% (active) | -68.7% (active) | -23.7% (active)
Nc1nc2c([nH]1)c1[nH]c3ccccc3c1c1[nH]c3ccccc3c21 | 51% | 3.16% (active) | 44.5% | 62.4% | -6.57% (active) | 34.9% | 58.7% | -31.9% (active) | 4.23% (active) | -77.5% (active)
COc1cc2c(c(OC)c1OC)-c1ccc(OC)c(=O)cc1[C@@H](NC(=O)CCl)CC2 | 7.81% (active) | 4.97% (active) | 78.9% | 39.1% | 4.55% (active) | 22.8% | -73.7% (active) | 20.8% | -18.2% (active) | 47%
O=C(/C=C(/C=C/c1cccc2[nH]ccc12)OB(F)F)/C=C/c1cccc2[nH]ccc12 | -58.4% (active) | -52.8% (active) | -40.4% (active) | -7.8% (active) | -87% (active) | -42.5% (active) | -78.3% (active) | -51.8% (active) | -81.1% (active) | -14.3% (active)
COCCNC(=O)c1ccc(-c2nc3ccc4[nH]ncc4c3c3c2CCCC3)cc1 | 19.3% | 44.5% | -6.65% (active) | 67.7% | 43.4% | 34.8% | 44.8% | 21.4% | 29.1% | 39.6%
COc1ccc(C(=O)Nc2ncc(Cc3ccc(F)cc3)s2)cc1 | 11.5% | 9.92% (active) | 23.9% | 31.2% | 28.6% | 27.6% | -4.84% (active) | 30.1% | 20% | 48.7%
N#Cc1cccc(NC(=O)c2oc3ccccc3c2-c2cnn(-c3ccccc3)c2)c1 | 74.1% [50 µM] | 85.5% [50 µM] | 86.3% [50 µM] | 84.2% [50 µM] | 85.3% [50 µM] | -9.05% [50 µM] (active) | 67.7% [50 µM] | 75% [50 µM] | 77.9% [50 µM] | 91.9% [50 µM]
CCCCOC(=O)OCc1cc(=O)c(O)co1 | 106% | 101% | 91.5% | 99% | 99.5% | 99.6% | 104% | 99.4% | 99.9% | 107%
COc1ccc(Cc2cc(-c3ccccc3)nn(Cc3ccccc3)c2=O)cc1OC | 28.7% | 29.1% | 58.3% | 46.5% | 32.7% | 20.8% | -3.54% (active) | 30.6% | 48.4% | 59.3%
N#CC1C=CN(CC(N)=O)c2ccc3cccnc3c21 (stereo not given) | 96.2% | 88.3% | 87.2% | 96.1% | 91.7% | 84.2% | 96.5% | 96.9% | 97.5% | 104%
O=C1NC(=O)c2c1c1c3ccccc3ccc1c1[nH]c3ccc(Br)cc3c21 | 13.4% | 26.4% | 22.8% | 23.8% | 20.7% | 3.55% (active) | -82.5% (active) | 29.9% | 22.8% | 44.4%
CS(=O)(=O)C1=CN(CCO)C(=O)N2CCCN=C12 | 107% | 107% | 94.5% | 99.2% | 103% | 98.8% | 97.7% | 102% | 101% | 104%
C=CCn1c(SCC(=O)NCc2cc(C)c(O)c(C)c2)nc2ccc(Cl)cc2c1=O | 95.6% | 102% | 67.5% | 99.7% | 102% | 96.1% | 93.2% | 81.9% | 100% | 109%
Fc1cccc(CNc2c3ccccc3nc3ccccc23)c1F | 39.5% | 29.1% | 78.8% | 58.5% | 65.6% | 57.1% | 83% | 75.7% | 39.2% | 96.9%
CCC(=C(c1ccc(OCCN2CCCC2)cc1)c1ccc(OCCN2CCCC2)cc1)c1ccc(Cl)cc1 | -70.5% (active) | -49.9% (active) | -58.2% (active) | -19% (active) | -77.4% (active) | -7.15% (active) | -83.4% (active) | -46.9% (active) | -90.3% (active) | -81.7% (active)
Cc1cnc(C(=O)NNc2nc3sc4c(c3c(=O)n2C)C(C)CCC4)cn1 (stereo not given) | 15.9% | -2.88% (active) | 1.63% (active) | -14.8% (active) | -33.3% (active) | 8.78% (active) | -53.8% (active) | -20.8% (active) | -17.5% (active) | 8.43% (active)
CC1(C)c2[nH]c3ccccc3c2C[C@]2(C)[C@H]3CC=C4[C@@H]5C[C@@](C)(C(N)=O)CC[C@]5(C)CC[C@@]4(C)[C@]3(C)CC[C@@H]12 | 50.9% | 62.7% | 101% | 62.2% | 69.2% | 50.6% | 19.8% | 59.2% | 56.8% | 77.4%
CCN(CC)CCNC(=O)c1cn2ncnc(Oc3ccc(NC(=O)Nc4ccc(Cl)c(C(F)(F)F)c4)c(F)c3)c2c1C | -38.7% (active) | -42.3% (active) | -7.89% (active) | -48% (active) | -48.6% (active) | 7.99% (active) | -20.3% (active) | -46.2% (active) | -95.4% (active) | -86.6% (active)
COC(=O)c1n[nH]c2ccc3nc(-c4cn[nH]c4C(F)(F)F)c4c(c3c12)CCCC4 | 39% | 25.7% | 28.8% | 68.7% | 41.7% | 64.4% | 40.4% | 21.6% | 21.7% | 25.5%
COc1ccc(-c2cc(-c3ccc(Cl)cc3)c(C#N)c(=O)n2CCCCC(=O)Nc2ccccc2N)cc1 | 19.3% | 21.1% | 22.5% | 69.9% | 55.1% | 50.1% | -39.1% (active) | 23.7% | -60.9% (active) | 65.4%
COCCn1cc(-c2nc(-c3cc4cccnc4n3CCOC)cs2)c2cc(OC)ccc21 | 17% | 21.9% | 62.6% | 91.1% | 69.8% | 29.3% | 36.7% | 80.7% | 15.4% | 87.2%
Cc1c(-n2nnc(-c3nc4ccccc4s3)c2N)c(=O)n(-c2ccccc2)n1C | 98.3% | 100% | 83.1% | 99.9% | 101% | 98.2% | 99.6% | 93.3% | 93.1% | 111%
Oc1c(Cl)cc(Cl)c2ccc(Cn3cc(-c4cc(C(F)(F)F)cc(C(F)(F)F)c4)nn3)nc12 | 12.5% | 53.4% | 62.3% | 94% | 105% | 74.8% | 92.6% | 64.8% | -10.3% (active) | 46%

Reference: PubChem BioAssay (NCI)
